Two compounds from PubChem BioAssay AID2132 (NMMLSC, 2009) can be followed below.

As usually defined, the inhibition is the change of the read-out against control, counted positive when it falls.

A number with no mark means an inactive call.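 Rule for the calls: active = inhibition above 20%; inactive = the rest.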 Peptide text beside a SMILES is read from it. * marks the point of attachment. Cbz = O=C(OCc1ccccc1)*

The test in a line: yeast 26S proteasome protease site inhibitors – biochemical, fluorogenic peptides, secondary, counter-screen for 26S proteasome disassembly project (AID 2132). Conditions: fluorogenic peptide cleavage rate, with Ac-RLR-amc, at 100 µM, active compounds read high.

In the case of `CC(C)C[C@@H](C=O)NC(=O)[C@H](CC(C)C)NC(=O)[C@H](CC(C)C)NC(=O)OCc1ccccc1` (Cbz-Leu-Leu-Leu-aldehyde), the inhibition was 5%.
As for `CC(=O)N1C(=O)C(=C2C=C(C)OC(C)=C2)c2ccccc21`, the inhibition was 20%.
